Test results taken from PubChem BioAssay.

Experiment: inhibitors of Chlamydomonas gravitaxis, primary screen, whole organism, Chlamydomonas reinhardtii, WT vs cilia-less mutant, absorbance, 96-well (AID 463189);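 note: 0% = wild type cc124 cells in DMSO and 100% = ciliumless bld1 mutant cells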
Conditions: OD600 absorbance, 2 days, at 10 µM, active compounds read high;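 active = inhibition at or above 50% relative to wild type and mutant plate controls; inactive = inhibition below 50%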

inhibition, inactive:
COc1ccc(CCN(C)CCc2ccc(OC)c(OC)c2)cc1OC 11.9%
CC(C)C[C@H](NC(=O)C1OC1C(=O)O)C(=O)NCCCCN=C(N)N (stereo not given in full) -4.58%
COc1cc2c(cc1OC)[C@@H](c1ccccc1)CN(C)CC2 8.36%
O=c1oc(Cl)c(Cl)c2ccccc12 3.88%
COc1cc(NS(C)(=O)=O)ccc1Nc1c2ccccc2nc2ccccc12 -1.97%
CC1(C)CCC(NC(=O)[C@@H](N)CCC(=O)O)CC1 2.89%
CCCCCCCCCCCCCCCCOCC(COCC(F)(F)F)OP(=O)(O)OCO (stereo not given) 6.55%
NC(N)=NCCCCN=C(N)N -4.67%
NC(N)=NCc1cccc(I)c1 4.17%
C[C@@H](NCCc1ccc(O)cc1)[C@@H](O)c1ccc(O)cc1 2.54%
OC(CN1CCN(c2cccc(Cl)c2)CC1)C(c1ccccc1)c1ccccc1 (stereo not given) 4.93%
COc1cc(-c2ccc(=O)[nH]n2)ccc1OC(F)F 8.84%
NCCSSCCN 6.01%
NC(N)=[N+]1CCc2ccccc2C1 -2.7%
Oc1cc2c(c(Cl)c1O)CCNCC2c1ccccc1 (stereo not given) 6.8%
Cn1cc(C2=C(c3ccc(Cl)cc3Cl)C(=O)NC2=O)c2ccccc21 -0.155%
NC(Cc1ccc(Cl)cc1)C(=O)O (stereo not given) -1.92%
COc1cc(/C=C(\C#N)C(=O)c2ccc(O)c(O)c2)cc(I)c1O 7.26%
COc1nc(C)nc(Cl)c1NC1=NCCN1 1.2%
Nc1ncnc2c1ncn2C1CCCO1 (stereo not given) -5.2%
Oc1cc2c(cc1O)C(c1ccccc1)CNCC2 (stereo not given) -4.78%
O=C(O)CN(CCOCCOCCN(CC(=O)O)CC(=O)O)CC(=O)O 3.4%
CCCCCC[C@@H]([C@@H](C)O)n1cnc2c(N)ncnc21 -0.492%
CCN1/C(=C/C(C)=O)Sc2ccc(OC)cc21 9.38%
O=C(O)C1=CC(=C(c2ccc(O)c(C(=O)O)c2)c2ccc(O)c(C(=O)O)c2)C=CC1=O 0.098%
CCCC(C(=O)OCCN(CC)CC)(c1ccccc1)c1ccccc1 4.83%
CN1C(C)(C)CCCC1(C)C 7.18%
CC[C@H](C)C(=O)O[C@H]1CCC=C2C=C[C@H](C)[C@H](CC[C@@H]3C[C@@H](O)CC(=O)O3)[C@H]21 9.46%
CC1(NCC(O)COc2cccc3[nH]ccc23)CCC(C(C)(C)NC(=O)CBr)CC1 (stereo not given) 5.45%
Cn1c(=O)c2c(nc(/C=C/c3cccc(Cl)c3)n2C)n(C)c1=O 18.1%
CC1=C(CC(=O)O)c2cc(F)ccc2/C1=C\c1ccc(S(C)=O)cc1 (stereo not given) 5.19%
CCCOc1ccccc1-c1nc2n[nH]nc2c(=O)[nH]1 -8.54%
NCCCNCCCCNCCCN -2.56%
CCCCNc1c(C(=O)OCC)c(C)nc2c1cnn2CC 8.88%
Cc1cccc(C#Cc2ccccc2)n1 8.4%
COc1cc(C(O)C(=O)O)ccc1O (stereo not given) 2.56%
O=C(CCCN1CCC(O)(c2cccc(C(F)(F)F)c2)CC1)c1ccc(F)cc1 40.6%
CCCn1c(=O)c2[nH]c(-c3ccc(OCC(=O)NCCN)cc3)nc2n(CCC)c1=O 3.94%
CN1CCc2cccc3c2C1Cc1ccc(O)c(O)c1-3 (stereo not given) -7.51%
N[C@@H](Cc1ccc(O)c(O)c1)C(=O)O 2.49%
